This is part of a sample that, as a whole, favours compounds with a hit. Of some 79,000 tested, about 15% had one in any assay. The source made the active and inactive calls. Cut-off read from the data, not from the text of the source: active = growth inhibition above about 70%; inactive = the rest.
What was measured:
[1] = NCI Yeast Anticancer Drug Screen. Data for the rad52 strain (AID 147);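 note: 0% = growth of vehicle-treated control cultures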; details: S. cerevisiae rad52 mutant growth inhibition, hits give high values
Method in brief: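 Measured: yeast growth inhibition. System: strain with a defined DNA damage repair alteration. Reference: vehicle-treated control cultures.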

[2] = NCI Yeast Anticancer Drug Screen. Data for the wt1 strain (AID 149);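 note: 0% = growth of vehicle-treated wt1 cultures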; details: S. cerevisiae wt1 strain (SPY 50644) growth inhibition, hits give high values
Method in brief: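 Compounds are added to wt1 yeast cultures. Growth is then measured. Inhibition is expressed relative to vehicle-treated controls.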

[3] = NCI Yeast Anticancer Drug Screen. Data for the rad50EPP+ strain (AID 151);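 note: 0% = growth of vehicle-treated control cultures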; details: S. cerevisiae rad50 mutant strain, hits give high values
Method in brief: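 One strain with a rad50 alteration (rad50EPP+) was compound-treated, its growth then compared to that of vehicle controls.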

[4] = NCI Yeast Anticancer Drug Screen. Data for the mgt1 strain (AID 153); details: S. cerevisiae mgt1 mutant growth inhibition, hits give high values
Method in brief: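 After exposure of the mgt1 yeast mutant to compound, growth was measured and reported as inhibition compared with vehicle controls.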

[5] = NCI Yeast Anticancer Drug Screen. Data for the rad50 strain (AID 155);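 note: 0% = growth of vehicle-only cultures of the same strain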; details: S. cerevisiae rad50 strain growth inhibition, hits give high values
Method in brief: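 Inhibition values express reduced yeast growth in compound-treated cultures relative to vehicle-treated controls.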

[6] = NCI Yeast Anticancer Drug Screen. Data for the mec2-1 strain (AID 157); details: S. cerevisiae mec2-1 strain, hits give high values
Method in brief: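 Test agents were screened against the mec2-1 yeast strain, with defined DNA repair or cell cycle alteration. Growth was scored as inhibition against vehicle-only controls.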

[7] = NCI Yeast Anticancer Drug Screen. Data for the rad14 strain (AID 159);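 note: 0% = growth of vehicle-treated control cultures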; details: S. cerevisiae rad14 strain growth inhibition, hits give high values
Method in brief: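 A mutant yeast strain defective in DNA damage repair is treated with compound; inhibition of its growth is scored against untreated, vehicle-exposed cultures.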

[8] = NCI Yeast Anticancer Drug Screen. Data for the sgs1 mgt1 strain (AID 161);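 note: 0% = growth of cultures given vehicle only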; details: S. cerevisiae sgs1 mgt1 strain, hits give high values
Method in brief: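 Test agents were incubated with a DNA-repair-mutant yeast strain. Growth was then read and compared against vehicle-treated controls.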

[9] = NCI Yeast Anticancer Drug Screen. Data for the CLN2oe strain (AID 163);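 note: 0% = growth of vehicle-only control cultures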; details: S. cerevisiae CLN2oe strain, hits give high values
Method in brief: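 Here, growth inhibition in a cell-cycle-altered yeast strain after compound exposure was quantified against vehicle control growth.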

[10] = NCI Yeast Anticancer Drug Screen. Data for the cln2 rad14 strain (AID 165);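 note: 0% = growth equal to vehicle treated cultures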; details: S. cerevisiae cln2 rad14 strain, hits give high values
Method in brief: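 Growth of compound-exposed yeast (cln2 rad14 genotype) measured and expressed as inhibition relative to vehicle.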

[11] = NCI Yeast Anticancer Drug Screen. Data for the bub3 strain (AID 167); details: S. cerevisiae bub3 mutant strain, hits give high values
Method in brief: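 Steps: expose the mutant yeast strain to compound; grow alongside vehicle-treated cultures; measure growth; express inhibition against the vehicle cultures.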

[12] = NCI Yeast Anticancer Drug Screen. Data for the wt2 strain (AID 169);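 note: 0% = growth of vehicle-treated yeast cultures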; details: S. cerevisiae wt2 strain growth inhibition, hits give high values
Method in brief: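 Genetically defined yeast strains from a DNA-repair/cell-cycle panel were used. Compound-exposed yeast growth was measured, and the inhibition was calculated relative to vehicle treatment.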

[13] = NCI Yeast Anticancer Drug Screen. Data for the mlh1 strain (AID 171);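 note: 0% = growth of vehicle-treated control cultures of the same strain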; details: S. cerevisiae mlh1 strain growth inhibition, hits give high values
Method in brief: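 Here the genetically defined yeast mutant is grown with each compound, and the extent to which its growth falls below that of vehicle-exposed cells is reported.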

[14] = NCI Yeast Anticancer Drug Screen. Data for the sgs1 strain (AID 173);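 note: 0% = growth of vehicle-only control cultures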; details: S. cerevisiae sgs1 mutant, hits give high values
Method in brief: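 Relative growth inhibition, referenced to vehicle, was determined in a yeast strain with a defined alteration affecting DNA damage repair or cell cycle control after compound exposure.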

[15] = NCI Yeast Anticancer Drug Screen. Data for the mlh1 rad18 strain (AID 175); details: S. cerevisiae mlh1 rad18 strain growth inhibition, hits give high values
Method in brief: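 In this whole-cell yeast screen, a strain with altered DNA damage repair is challenged with compound, and its growth is measured against matched vehicle-treated controls.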

[16] = NCI Yeast Anticancer Drug Screen. Data for the rad18 strain (AID 177); details: S. cerevisiae rad18 mutant growth inhibition, hits give high values
Method in brief: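 Screen uses a yeast strain with a defined lesion in DNA damage repair; compound effect is read as loss of growth compared to untreated vehicle cultures.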

[17] = at 5.0 µM (retest, dose inferred, filed as 0.5)
[18] = at 50.0 µM (retest, dose inferred, filed as 5.0)

Measured: growth inhibition

COc1cc(CSc2ccc(O)cc2)cc(O)c1O
inactive: [1]; at 1.2 µM 2% | [1]; at 3.7 µM 3% | [1]; at 11.0 µM 5% | [1]; at 33.0 µM 7% | [1]; at 100.0 µM 8% | [2]; at 1.2 µM 0% | [2]; at 3.7 µM 0% | [2]; at 11.0 µM 1% | [2]; at 33.0 µM -2% | [2]; at 100.0 µM -1% | [3]; at 1.2 µM -3% | [3]; at 3.7 µM -4% | [3]; at 11.0 µM -6% | [3]; at 33.0 µM -6% | [3]; at 100.0 µM 0% | [4]; at 1.2 µM 1% | [4]; at 3.7 µM -3% | [4]; at 11.0 µM 1% | [4]; at 33.0 µM 0% | [4]; at 100.0 µM 2% | [5]; at 1.2 µM 3% | [5]; at 3.7 µM 6% | [5]; [17] 5% | [5]; at 11.0 µM -2% | [5]; at 33.0 µM 6% | [5]; [18] 42% | [5]; at 50.0 µM 60.8% | [5]; at 100.0 µM 6% | [6]; at 1.2 µM 4% | [6]; at 3.7 µM -1% | [6]; [17] -14% | [6]; at 11.0 µM -1% | [6]; at 33.0 µM -4% | [6]; [18] -6% | [6]; at 50.0 µM 54.1% | [6]; at 100.0 µM 0% | [7]; at 1.2 µM 1% | [7]; at 3.7 µM 2% | [7]; at 11.0 µM 5% | [7]; at 33.0 µM 0% | [7]; at 100.0 µM 1% | [8]; [17] -3% | [8]; [18] 30% | [9]; at 1.2 µM 6% | [9]; at 3.7 µM 8% | [9]; at 11.0 µM 10% | [9]; at 33.0 µM 12% | [9]; at 100.0 µM 17% | [10]; [17] 18% | [10]; [18] 14% | [10]; at 50.0 µM 36% | [11]; at 1.2 µM 6% | [11]; at 3.7 µM 10% | [11]; [17] -7% | [11]; at 11.0 µM 11% | [11]; at 33.0 µM 9% | [11]; [18] 14% | [11]; at 50.0 µM 61.2% | [11]; at 100.0 µM 6% | [12]; at 1.2 µM 1% | [12]; at 3.7 µM 1% | [12]; at 11.0 µM 0% | [12]; at 33.0 µM -1% | [12]; at 100.0 µM 1% | [13]; at 1.2 µM 4% | [13]; at 3.7 µM 0% | [13]; at 11.0 µM 3% | [13]; at 33.0 µM 2% | [13]; at 100.0 µM 3% | [14]; at 1.2 µM -1% | [14]; at 3.7 µM -2% | [14]; at 11.0 µM -1% | [14]; at 33.0 µM -1% | [14]; at 100.0 µM 2% | [15]; [17] 13% | [15]; [18] -1% | [16]; at 1.2 µM -2% | [16]; at 3.7 µM 1% | [16]; at 11.0 µM 2% | [16]; at 33.0 µM -10% | [16]; at 100.0 µM 10%
active: [8]; at 50.0 µM 74.7% | [15]; at 50.0 µM 73.5%

Reference: PubChem BioAssay (NCI)
